The campaign covered roughly 1,200 compounds. About 650 (54%) were called active. Not shown: some 5% with an inconclusive outcome.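 The calls were made as follows: active = signal-lowering curve whose fitted half-maximal concentration is at or below ten times the top valid dose tested; inconclusive = flat curve with 30 to 70% inhibition, or poor fit; inactive = signal increase, flat within 30%, or potency beyond limit.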 The set was probably picked from earlier hits. The list is a sample of the results. Results with a measured potency or affinity are listed apart.
Test: inhibitors of LMP1-driven NF-kB reporter, dose response, cell-based, HEK293, luciferase, cherry-pick (AID 588343)
Settings: HEK293 LMP1 TES2 NF-kB luciferase reporter, 16 h; series mostly up to 35 µM

outcome, inactive:
Fc1cccc(Cl)c1/C=N/n1c(-c2cccnc2)n[nH]c1=S
O=C(NCc1ccco1)C1CC(=O)N(c2cccc(Cl)c2)C1 (stereo not given)
COc1ccc(/C=C/C(=O)OCC(=O)NCc2ccco2)cc1OC
COc1cc(NCCCCCCN)c2ncccc2c1OC
O=C(Nc1ccc(F)c(F)c1)C1CCCCC1
COC(=O)c1ccccc1NC(=O)CSc1nnnn1C
Cc1ccc(S(=O)(=O)N2CCN(C(=O)CSc3nnnn3C)C2)cc1
O=C1c2ccccc2C(O)N1Cc1ccccc1 (stereo not given)
Cc1cc(=S)[nH]c2ccccc12
Cc1ccc(-n2c(=O)c3c(c4cc(C)ccc4n3C)n(CC(=O)NCC3CCCO3)c2=O)cc1 (stereo not given)
COC(=O)c1c(O)ccc(Oc2ccccc2)c1C(=O)OC
NC(=O)OCC(COC(N)=O)c1ccccc1
CC1CCN(CCOc2ccc(C(=O)c3ccccc3)cc2)CC1
O=C(O)c1ccccc1Nc1cccc(OCc2ccc3ccccc3n2)c1
CCN(CC)S(=O)(=O)c1ccc(N=NC2=C(O)CCCC2=O)cc1
Cc1cc(NC(=O)CSc2ccnc(=O)[nH]2)no1
COC(=O)c1c(NC(=O)c2nn(C)cc2Cl)sc2c1CCCC2
Nc1ccccc1SC1CC(=O)N(c2ccccc2Cl)C1=O (stereo not given)
Cc1ccc(S(=O)(=O)N[C@H](C(=O)N2CCC(C(=O)N[C@@H](CC(=O)O)C(=O)O)CC2)C(C)C)cc1
CCCSc1ccc([C@@H]2[C@H]3C(=O)N(C)C(=O)[C@H]3[C@]3(C(=O)OC)CCCN23)cc1OC
CC(C)N1CCN(c2ccc(OC[C@H]3CO[C@](Cn4cncn4)(c4ccc(Cl)cc4Cl)O3)cc2)CC1
COC(=O)C1=C(C(=O)c2ccccc2)C(c2ccccc2)n2nnnc2N1 (stereo not given)
Cc1cc(C)n2nc(CC(=O)NC3CCCCCC3)nc2n1
Cc1cc(=O)[nH]c(N/N=C/c2ccc(C)o2)n1
Cc1cc(C)c2sc(NC(=O)C3CC3)nc2c1
CCSC1=C(C#N)C(c2ccc(C)o2)CC(=O)N1 (stereo not given)
CC(=O)/C=C/c1ccccc1O
COc1ccc(-c2csc(Nc3cccc(C)n3)n2)cc1OC
CCOC(=O)c1c(NC(=O)C2C3CCC(O3)C2C(=O)O)sc(C)c1-c1ccc(F)cc1 (stereo not given)
COc1ccc([C@H]2N[C@]3(CCCN(Cc4ccco4)C3=O)[C@H]3C(=O)N(Cc4ccccc4)C(=O)[C@@H]23)cc1
CCN1C(=O)[C@@H]2[C@@H](c3ccc(-c4ccc(Cl)c(Cl)c4)cc3)N3CCC[C@@]3(C(=O)OC)[C@@H]2C1=O
O=C1N[C@@H](Cc2c[nH]c3ccccc23)COC(=O)[C@H](Cc2ccc(F)cc2)C/C=C\C[C@H]1CC(=O)N(CCO)Cc1ccccc1
Cc1sc2nc(SCC(=O)OC(C)C)n(C)c(=O)c2c1C
CCCCCn1c(N2CCOCC2)nc2c1c(=O)n(CC(N)=O)c(=O)n2C
COc1cc2c(CCNC(C)=O)c[nH]c2cc1Cl
CC(C)OCCCNC(=O)C1CCC(CNS(=O)(=O)c2ccccc2)CC1 (stereo not given)
O=S(=O)(NC1c2cccc3cccc(c23)C1Sc1ncccn1)c1ccccc1 (stereo not given)
Cc1onc(-c2ccccc2)c1C(=O)NC(=S)NNC(=O)c1ccc(O)cc1O
COc1ccc(C(=O)NCCNc2nc3cc(C)c(C)cc3cc2C)cc1
CCC(C)(C)NC(=O)C(c1ccc(F)cc1)N(CCOC)C(=O)CCC(=O)Nc1nccs1 (stereo not given)
COc1cccc(C(=O)OCn2nnc3ccccc3c2=O)c1OC
CNC(=S)Nc1ccc2nc(C)c(C)nc2c1
O=C(N/N=C/c1cccnc1)c1cc(-c2cccs2)nc2ccccc12
O=C(O)c1ccc(C=NN=C2c3ccccc3-c3ccccc32)cc1
O=C1CC(c2cccs2)Cc2nc(NC(=O)C3CC3)ncc21 (stereo not given)
CC(C)[C@H](N[C@@H](C)c1ccccc1)c1c(O)ccc2ccccc12
CCn1c(SC(C)C)nnc1-c1c[nH]c2ccccc12
COc1ccccc1-n1c(-c2ccccc2)n[nH]c1=S
CC(=O)c1cc(C(=O)Nc2ccc(C(=O)O)cc2)oc1C
COc1ccc(-c2nc(CN3CCC(C(=O)N4CCOCC4)CC3)c(C)o2)cc1C
COc1ccc(-n2cnc3c(cnn3CCC#N)c2=N)cc1
O=C(N/C(=C/c1ccc(Br)cc1)C(=O)N1CCOCC1)c1ccc(Br)o1
CCN(CC(=O)NCc1ccc(F)cc1)CC(=O)Nc1cc(S(=O)(=O)N(C)C)ccc1C
O=C(Nc1cc(Cl)ccc1Cl)C1Cc2ccccc2O/C1=N\O (stereo not given)
COc1ccc(CNC(=O)N2[C@H]3CC[C@@H]2C=C(c2ccc(F)cc2OCc2ccccc2)C3)cc1OC
Clc1cccc(CN2CCCCCC2)c1
Cc1cccc(Cn2nc(-n3cccc3)c3c(C)cc(C)nc32)c1
CN1CCc2cccc3c2C1Cc1ccc(O)c(O)c1-3 (stereo not given)
CCOc1ccccc1C(=O)NC1CC2CCCC(C1)N2Cc1nnnn1Cc1ccco1 (stereo not given)
COc1ccccc1NC(=O)C(=O)N/N=C(\C)CC(=O)Nc1ccccc1C(F)(F)F
COc1ccc(OC)c(NC(=O)COC(=O)COc2ccc(Nc3ccccc3)cc2)c1
S=C(NN=C1C2CC3CC(C2)CC1C3)Nc1ccccc1
COc1ccc(S(=O)(=O)N2CCCCCC2)cc1C(=O)OCc1cccc(OC)c1OC
CC(=O)Nc1ccc(S(=O)(=O)N2CCCC2)cc1
COC(=O)c1cc2n(n1)CCN(Cc1ccccc1Cl)C2=O
COC(=O)CCCC[C@@H]1SC[C@@H](NC(=O)OC)[C@@H]1NC(=O)OC
N#CCCn1cc(C(=O)Nc2ccccn2)c(-c2ccccc2)n1
C/C(=N\Nc1ccc(C(F)(F)F)cc1[N+](=O)[O-])C(C)C
CN(CC(=O)Nc1cccnc1)S(=O)(=O)c1ccc(Br)cc1
COc1ccc(S(=O)(=O)N2CCOCC2)cc1NC(=O)COC(=O)CCS(=O)(=O)c1ccc(C)cc1
N#CCN(N=Nc1ccccc1)c1ccccc1
COc1cccc(C2=CC(=O)C[C@H](c3ccc4c(c3)OCO4)C2)c1
CCOC(=O)C1CCN(S(=O)(=O)Cc2ccccc2)C1=O (stereo not given)
COc1cc(C2NC(=O)NC(C)=C2C(=O)OC2CCCC(C)C2)cc(Br)c1O (stereo not given)
Cc1cc(N2CCCC2=O)cc(C)c1S(=O)(=O)Nc1c(C)nn(C)c1C
N#CC1=C(N)OC2=C(C(=O)CCC2)C12C(=O)N1CCCc3cccc2c31 (stereo not given)
O=C1CCc2cc(OCCCCc3nnnn3C3CCCCC3)ccc2N1
CN(C)S(=O)(=O)c1cccc(NC(=O)c2n[nH]c(=O)c3ccccc23)c1
Cc1cc(C)nc(SCC(=O)OCN2C(=O)c3ccccc3C2=O)n1
Cc1cc(N=Cc2c(O)ccc3cc(Br)ccc23)no1
Cc1cc2ccccc2n1CCNC(=O)COc1ccc2ccccc2c1
CCOc1ccc(N(C(C)C(=O)N2CCCCCC2)S(C)(=O)=O)cc1 (stereo not given)
CCOc1ccc(S(=O)(=O)N2CCC(C(=O)NCCc3ccc(S(N)(=O)=O)cc3)CC2)cc1
CCOc1cccc(CNc2nnnn2C)c1
COc1ccccc1/C=C/C(=O)c1ccc(Cl)cc1
CCn1c(NC(=O)c2ccc(C)cc2)c2ccccc2nc1=O
COc1ccc(NC(=O)c2cc3c(CO)cnc(C)c3oc2=Nc2cccc(F)c2)c(OC)c1
Brc1ccc(-c2csc(N3CCCCCC3)n2)cc1
C=CCn1c(SCc2ccc3nonc3c2)nnc1-c1cccs1
COc1cccc(/C=N\NC(=O)c2ccc(C)nc2)c1
Oc1ccccc1C=NN=Cc1c(O)ccc2ccccc12
COc1cc(C2CC(=O)N3CN(Cc4ccccc4)CSC3=C2C#N)ccc1OCc1ccccc1 (stereo not given)
Cc1cc(C)c(S(=O)(=O)N2CCN(C(=O)c3ccccc3OCc3c(C)noc3C)CC2)c(C)c1
COc1cc(OC)cc(C(=O)N[C@H](C(=O)OCC(=O)c2ccc(C)c([N+](=O)[O-])c2)C(C)C)c1
COCCn1c(SCC(=O)N2CCc3ccccc32)nc2c(c1=O)SC(C)C2 (stereo not given)
COCCNC(=O)C1CCC(CNS(=O)(=O)c2ccccc2)CC1 (stereo not given)
COc1ccc(N2C3=[N+](CC2(C)O)c2ccccc2CC3)cc1 (stereo not given)
CC(CCc1ccco1)N(C)S(=O)(=O)c1csc(C(N)=O)c1 (stereo not given)
CCc1nnc(NC(=O)c2cc(S(=O)(=O)N3CCN(CC)CC3)ccc2Cl)s1
Cc1nn(CCCC(=O)Nc2cccnc2Cl)c(C)c1[N+](=O)[O-]
Cc1ccc(N2C(=O)c3ccccc3C2Nc2cccnc2)nc1 (stereo not given)
COC(=O)C1=NNC(C(=O)OC)C1c1ccccc1 (stereo not given)
CCOC(=O)C1=C(C)N(C)C(=O)NC1c1ccccc1OC (stereo not given)
CCCN(CC1CC1)c1nc(C)nc(Nc2c(Cl)cc(Cl)cc2Cl)c1Cl
CC1CCC(NC(=O)CC2Oc3ccccc3NC2=O)CC1 (stereo not given)
